This is a sample that favours compounds with a hit; in the whole collection about 2.8% have one here.
GALC G270D act: enhancers of human galactocerebrosidase G270D mutant activity in cells. 145M-Twi-hGALC-G270D cells, HMU-beta-Gal fluorescence, 48 h. P54803. Potency, µM (doses to about 57.5 µM), actives largely listed as activators. actives 0.1% (n = 45,000); note: nearly all actives have a fitted effect of over 65% in size
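qHTS, 1536-well; 145M-Twi-hGALC-G270D cells (WT line also made) in DMEM/F12 + 10% FBS; compound incubation on live cells; HMU-β-gal 0.1 mM final, pH 5.2, NaTC; carbonate stop; fluorescence increase = enhanced residual activity.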
pS6 MEF inh: reduces mTORC1 signaling in Tsc2 and p53 null MEF cells; Tsc2-/- p53-/- MEF, phospho-rpS6 immunofluorescence/PI, 24 h; actives 0.78% (n = 44,000); AID 493208; Potency, µM (highest dose often 38.3 µM), actives largely listed as inhibitors; note: nearly all actives have a fitted effect of over 50% in size
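Cell-based qHTS: Tsc2-/- p53-/- MEF, 24 h cpd, 37 °C; fix/perm, anti-phospho-S6 Alexa-488 + PI; Acumen 488 nm scan; pS6/PI ratio, % positive cells; rapamycin 7.5 nM = inhibition ref; PI count = viability.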
S16 viability: toxic to S16 Pmp22-F2sN Schwann cells. S16 Pmp22-F2sN Schwann cells viability, CellTiter-Glo, 24 h. actives 0.48% (n = 43,000). Potency, µM (highest dose often 57.5 µM), usual class: cytotoxic; note: nearly all actives have a fitted effect of over 65% in size
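Used to flag compounds lowering reporter output through toxicity, this quantitative HTS measures ATP-based CellTiter-Glo luminescence in S16 Pmp22-F2sN Schwann cells after 24 h compound exposure at 37C.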
PMP22 txn prim: modulators of PMP22 gene transcription in S16 Schwann cells; actives 2% (n = 43,000); S16 Pmp22-F2sN Schwann cells (luciferase reporters placed in the Pmp22 gene), FLuc/NLuc coincidence luminescence, 24 h; Potency, µM (series often up to 57.5 µM), most hits filed as inhibitors; active = clear falling dose curves in both reporters; inconclusive = both reporters move, but less clearly or upward; inactive = either reporter flat; the % is the NLuc reporter signal
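S16 Schwann cells carrying FLuc/NLuc coincidence reporter in the Pmp22 3' UTR treated with compound 24 h at 37C; FLuc then NLuc luminescence read sequentially by dual-luciferase reagents.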
NLuc saturating: inhibits NanoLuc at saturating substrate, PMP22 counter-screen; shares compounds with PMP22 txn prim; Secreted NLuc enzyme (filtered S16 cell medium), Nano-Glo luminescence; actives 4% (n = 690); AID 1508638; Potency, µM (highest dose often 57.5 µM), most hits filed as inhibitors
NLuc Km counter: inhibits NanoLuc under Km conditions, PMP22 counter-screen | shares compounds with PMP22 txn prim | secreted NLuc enzyme, coelenterazine luminescence, Km conditions | Potency, µM (doses to about 57.5 µM), hits mostly inhibitors | actives 5% (n = 690) | AID 1508639
FLuc counter: inhibits firefly luciferase, PMP22 counter-screen; shares compounds with PMP22 txn prim; purified P. pyralis FLuc, luminescence, 10 min; Potency, µM (titrated, usually from 57.5 µM), actives largely listed as inhibitors; 690 tested, under 10 active; AID 1508640
Target sequence (P08659 whole entry, looked up): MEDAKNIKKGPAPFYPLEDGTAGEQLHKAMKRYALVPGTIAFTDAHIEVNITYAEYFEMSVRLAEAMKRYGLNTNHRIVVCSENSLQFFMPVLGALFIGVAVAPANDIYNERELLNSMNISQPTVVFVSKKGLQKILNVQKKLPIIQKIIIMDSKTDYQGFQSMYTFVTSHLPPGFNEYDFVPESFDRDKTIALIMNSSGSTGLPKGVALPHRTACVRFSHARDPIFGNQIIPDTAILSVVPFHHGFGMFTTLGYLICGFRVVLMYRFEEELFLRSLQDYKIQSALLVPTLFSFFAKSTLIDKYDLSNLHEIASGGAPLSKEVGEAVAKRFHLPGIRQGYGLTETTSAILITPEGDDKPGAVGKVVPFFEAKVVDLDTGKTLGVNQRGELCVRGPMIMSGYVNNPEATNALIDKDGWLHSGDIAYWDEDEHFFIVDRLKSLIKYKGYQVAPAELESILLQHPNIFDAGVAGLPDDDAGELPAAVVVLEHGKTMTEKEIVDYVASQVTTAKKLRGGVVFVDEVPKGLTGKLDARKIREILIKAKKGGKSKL
S16 viab conf: S16 Schwann cell cytotoxicity, confirmatory. shares compounds with PMP22 txn prim. S16 Schwann cells viability, CellTiter-Glo ATP luminescence, 24 h. Potency, µM (highest dose often 57.5 µM), most hits filed as cytotoxic. actives 7% (n = 690)
PMP22 txn conf: confirmation of modulators of PMP22 gene transcription in S16 cells. Potency, µM (top dose mostly 57.5 µM), hits mostly inhibitors. actives 22% (n = 690). AID 1508646. S16 Schwann cells Pmp22-F2sN, dual luciferase, 24 h. shares compounds with PMP22 txn prim; active = clear falling dose curves in both reporters; inconclusive = both reporters move, but less clearly or upward; inactive = either reporter flat; the % is the FLuc reporter signal
Of the large screens only hits and unclear results are named; the others gave an inactive call (follow-up assays come after a bar, where shown). Unless noted, calls come from the whole dose curve; as a rule, active = well fitted curve in the direction sought with a large enough effect; inconclusive = small, poorly fitted or top-dose-only effect, or another doubt; inactive = no such curve, though single readings can be large; an effect the other way counts as inactive or inconclusive.

CC(=O)Nc1cccc(NC(=O)C(=O)NCCc2sc(-c3ccccc3)nc2C)c1	pS6 MEF inh inconclusive, PMP22 txn prim 2.47µM | NLuc saturating inactive | NLuc Km counter inconclusive | FLuc counter inactive | S16 viab conf inactive | PMP22 txn conf 3.64µM
Cc1c(Cl)cccc1NC(=O)CSc1ncc2c(n1)-c1ccccc1N(C)S2(=O)=O	PMP22 txn prim 16.8µM | NLuc saturating inconclusive | NLuc Km counter inconclusive | FLuc counter inactive | S16 viab conf inactive | PMP22 txn conf inactive
CC(=O)Nc1cc(NC(C)=O)cc(-c2nc3ccccc3[nH]2)c1	S16 viability inconclusive, PMP22 txn prim 7.27µM | NLuc saturating inconclusive | NLuc Km counter inconclusive | FLuc counter inactive | S16 viab conf inactive | PMP22 txn conf inactive
CCOc1ccccc1Nc1sc(C(=O)c2ccccc2)c(N)c1S(=O)(=O)c1ccc(C)cc1	S16 viability inconclusive, PMP22 txn prim 2.8µM | NLuc saturating inactive | NLuc Km counter inactive | FLuc counter inactive | S16 viab conf inactive | PMP22 txn conf inconclusive
Cc1c(C(=O)OC2CCCCCC2)[nH]c2c1C(=O)CC(c1ccccc1Cl)C2 (stereo not given)	PMP22 txn prim inconclusive
CCOc1ccccc1NC(=O)C(=O)NCCc1sc(-c2cccc(F)c2)nc1C	PMP22 txn prim inconclusive | NLuc saturating inactive | NLuc Km counter inactive | FLuc counter inactive | S16 viab conf inactive | PMP22 txn conf inconclusive
COc1cc(Cl)c(NC(=O)CN(C)S(=O)(=O)c2ccc3[nH]c4c(c3c2)CCCC4)c(OC)c1	PMP22 txn prim inconclusive
CCn1c(=O)cc(OCC(=O)N2CCN(c3ccccc3OC)CC2)c2ccccc21	PMP22 txn prim 17µM | NLuc saturating inactive | NLuc Km counter inactive | FLuc counter inactive | S16 viab conf inactive | PMP22 txn conf inactive
CCS(=O)(=O)c1nc(S(=O)(=O)c2ccc(Cl)cc2)c(NCc2ccccc2Cl)s1	PMP22 txn prim 4.8µM | NLuc saturating inconclusive | NLuc Km counter inconclusive | FLuc counter inactive | S16 viab conf inactive | PMP22 txn conf inactive
Cc1c(Cl)cccc1Nc1sc(C(=O)c2ccccc2)c(N)c1S(=O)(=O)c1ccccc1	none
COc1ccc(-c2c(C)nn3c(N4CCN(c5cc(Cl)ccc5C)CC4)cc(C)nc23)cc1OC	PMP22 txn prim 15µM | NLuc saturating inactive | NLuc Km counter inconclusive | FLuc counter inactive | S16 viab conf inactive | PMP22 txn conf inactive
CCN(c1ccccc1)S(=O)(=O)c1ccc2[nH]cc(C(=O)NCc3ccc(C)cc3)c(=O)c2c1	PMP22 txn prim 13µM | NLuc saturating inactive | NLuc Km counter inactive | FLuc counter inactive | S16 viab conf inactive | PMP22 txn conf inactive
Cc1cc(C)cc(N2C(=O)CS(=O)(=O)C23C(=O)N(C)c2ccccc23)c1 (stereo not given)	none
COc1ccc(Nc2c3c(nc4ccc(NC(=O)c5ccc(F)cc5)cc24)CCCC3)cc1OC	S16 viability inconclusive, PMP22 txn prim inconclusive
CCc1cccc(NC(=O)Cn2ncc3c([nH]c4ccc(C)cc43)c2=O)c1	none
CCN(CC)CCOC(=O)c1ccc(NC(=O)Cn2ncc3c([nH]c4ccc(C)cc43)c2=O)cc1	S16 viability inconclusive, PMP22 txn prim 10µM | NLuc saturating inactive | NLuc Km counter inactive | FLuc counter inactive | S16 viab conf 15.3µM | PMP22 txn conf 12.9µM
COc1ccc(Cl)cc1NC(=O)c1ccc2c(c1)CCCN2S(C)(=O)=O	S16 viability inconclusive, PMP22 txn prim inconclusive
O=C(NCCc1ccc(Cl)cc1)c1ccc(Cn2c(=O)[nH]c3ccccc3c2=O)cc1	PMP22 txn prim 3.18µM | NLuc saturating inactive | NLuc Km counter inactive | FLuc counter inactive | S16 viab conf inactive | PMP22 txn conf inconclusive
CCC(=O)N1CCc2cc(Br)cc(S(=O)(=O)N3CCCC(C(=O)N(C)c4ccc(Br)cc4)C3)c21 (stereo not given)	PMP22 txn prim inconclusive
Cc1cccc(CC(=O)N2CC(=O)Nc3ccc(C)cc3C2c2ccc(F)cc2)c1 (stereo not given)	none
Cc1ccc(OC(=O)c2cc(-c3ccc(Cl)cc3)on2)c(C)c1	none
Cc1ccc(-c2[nH]c3ccccc3c2SCCNC(=O)c2ccc(S(=O)(=O)N(C)C)cc2)cc1	S16 viability inconclusive, PMP22 txn prim inconclusive
CCCCn1cc2c(c1-c1ccccc1Br)c(=O)n(C)c(=O)n2C	PMP22 txn prim 15µM | NLuc saturating inconclusive | NLuc Km counter inactive | FLuc counter inactive | S16 viab conf inactive | PMP22 txn conf inactive
COc1ccc(-c2[nH]c3ccccc3c2SCCNC(=O)c2ccc(S(=O)(=O)N(C)C)cc2)cc1	S16 viability inconclusive
O=C(NCCSc1c(-c2ccccc2)[nH]c2ccccc12)c1ccc(S(=O)(=O)N2CCOCC2)cc1	PMP22 txn prim 9.5µM | NLuc saturating inactive | NLuc Km counter inactive | FLuc counter inactive | S16 viab conf inactive | PMP22 txn conf inactive
Cc1ccc(S(=O)(=O)Cc2ccc(C(=O)N3CCN(c4cccc(C)c4C)CC3)o2)cc1	pS6 MEF inh inconclusive, PMP22 txn prim 13.9µM | NLuc saturating inactive | NLuc Km counter inactive | FLuc counter inactive | S16 viab conf inactive | PMP22 txn conf inconclusive
O=C(NCCSc1c(-c2ccc(Br)cc2)[nH]c2ccccc12)c1ccc(S(=O)(=O)N2CCOCC2)cc1	PMP22 txn prim 8µM | NLuc saturating inactive | NLuc Km counter inactive | FLuc counter inactive | S16 viab conf inactive | PMP22 txn conf inconclusive
Fc1ccc(Nc2c3c(nc4nncn24)CCC3)cc1	pS6 MEF inh inconclusive, PMP22 txn prim inconclusive
Cc1ccc(C)c(N2CCN(CCCNC(=O)c3ccc4nc(C(C)C)oc4c3)CC2)c1	S16 viability inconclusive, PMP22 txn prim 11µM | NLuc saturating inconclusive | NLuc Km counter inconclusive | FLuc counter inactive | S16 viab conf inconclusive | PMP22 txn conf inconclusive
O=C(CCCn1c(=O)c2cccn2c2cccnc21)NCc1ccccc1Br	none
CCOc1ccccc1NC(=O)c1cc2c(Cl)nc3ccccc3c2s1	none
CCn1nnc2cc(C(=O)Nc3cc(C)ccc3C)ccc21	none
